Measurements reported in PubChem BioAssay (Tox21).
Active and inactive are the calls of the source. Calls follow the shape of the dose curve; as a rule, active = well fitted curve in the direction sought with a large enough effect in the repeat runs; inconclusive = weak or mixed curves; inactive = flat fitted curve, though single readings scatter.

assay: qHTS assay to test for compound auto fluorescence at 535 nm (green) in HepG2 cells (AID 720675); details: green autofluorescence 485/535 nm, 1 h; series mostly up to 91.3 µM

| SMILES | outcome |
| --- | --- |
| CCCCCCCCCCOc1cc2c(=O)c(C(=O)OCC)c[nH]c2cc1OCC | inactive |
| CCCCOC(=O)CCC(C)=O | inactive |
| O=S(=O)(O)c1cccc(S(=O)(=O)O)c1 | inactive |
| CC1CCC(CO)CC1 (configuration not stated) | inactive |
| COc1ccnc(CS(=O)c2nc3cc(OC(F)F)ccc3[nH]2)c1OC (configuration not stated) | inactive |
| O=C(CO)[C@@H](O)[C@H](O)[C@@H](O)CO | inactive |
| Cc1nc2ccc(CN(C)c3ccc(C(=O)N[C@@H](CCC(=O)O)C(=O)O)s3)cc2c(=O)[nH]1 | inactive |
| CCCC[N+](C)(CCCC)CCCC | inactive |
| C=COCC1CCC(COC=C)CC1 (configuration not stated) | inactive |
| CCOC(=O)c1cnc2c(cnn2CC)c1NN=C(C)C | inactive |
| NC(CCC(=O)O)C(=O)O (configuration not stated) | inactive |
| CC12CCC(C(=O)C1=O)C2(C)C (configuration not stated) | inactive |
| O=C(CO)[C@@H](O)[C@H](O)[C@H](O)CO | inactive |
| FB(F)F | inactive |
| CC(C)(C)OC(=O)c1cccc(N)c1 | inactive |
| c1ccc(Cc2ccccc2)cc1 | inactive |
| CCO[Si](OCC)(OCC)c1ccccc1 | inactive |
| CN(C)C(=O)Oc1ccc[n+](C)c1 | inactive |
| Cc1ccccc1N=C(N)N=C(N)N | inactive |
| COc1ccccc1OCC1CNC(=O)O1 (configuration not stated) | inactive |
| CCN(Cc1ccccc1)c1ccccc1 | inactive |
| O=CN(CCO)CCO | inactive |
| N[C@@H](CCC(=O)O)C(=O)O | inactive |
| CCCOC(=O)CC | inactive |
| O=S(=O)(O)c1cc(O)c(O)c(S(=O)(=O)O)c1 | inactive |
| CCCCCCC#CC(=O)OC | inactive |
| Clc1cc(Cl)c(Cl)nc1Cl | inactive |
